In PubChem BioAssay one finds composite z-score data, which are given here for 35 compounds.

The test system of the assay is Plasmodium falciparum Sir2 (PF13_0152, Sir2A). Put plainly: Plasmodium falciparum Sir2A binding compounds – biochemical, small-molecule microarray, 635 nm fluorescence, primary screen (AID 1098).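 Further: score merges spot fluorescence intensity with its signal-to-noise ratio.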 The conditions noted are these: fluorescence 635 nm, higher = more signal.
`COC(=O)[C@@]1(Cc2ccccc2)[C@H]2c3cc(C(=O)N4CCCC4)[nH]c3C[C@H]2CN1C(=O)c1ccccc1` gave a composite z-score of 1.1.

For the compound `O=C(O)[C@H](Cc1ccccc1)n1cc(-c2ccccn2)nn1`, the composite z-score was -0.0726.

On to `O=C1O[C@@H](c2ccccc2)[C@@H](c2ccccc2)N2[C@@H](c3ccccc3OCCO)[C@]3(C(=O)Nc4ccc(C#CCCO)cc43)[C@@H](C(=O)N3CCN(c4ncccn4)CC3)[C@H]12`, for which the composite z-score was found to be 0.879.

`COc1ccc([Si](C)(C)[C@@H]2[C@@H](CCO)O[C@]3(C(=O)N(Cc4cccc(N5C(=O)c6ccccc6Oc6ccccc65)c4)c4ccccc43)[C@H]2C)cc1` gave a composite z-score of 0.307.

As to `CN(C)CCCN1C(=O)[C@@]2(c3ccc([N+](=O)[O-])cc3)CC(=O)N(CC34CC5CC(CC(C5)C3)C4)[C@@H]2c2ccc(CO)cc21`, the composite z-score came out at 1.68.

For the compound `C[C@]12C(=O)N(CCCCCCO)[C@@H]3C(=O)N(c4ccc(Cl)cc4)CC=CC31O[C@@H]1/C=C\CCCOC(=O)C12` (stereo not given in full), the composite z-score is 1.93.

As to `CC1CC/C=C\[C@H]2OC34C=CCN(c5ccc6ccccc6c5)C(=O)[C@H]3N(C(CO)C(C)C)C(=O)[C@@H]4C2C(=O)O1` (stereo not given in full), the composite z-score came to 0.675.

`O=C1O[C@@H](c2ccccc2)[C@@H](c2ccccc2)N2[C@@H](c3ccc(O)cc3)[C@]3(C(=O)Nc4ccc(C#CC5=CCCCC5)cc43)[C@@H](C(=O)N3CCN(c4ncccn4)CC3)[C@H]12` yielded a composite z-score of 1.59.

As to `C[C@H]1ON(c2ccc(C(=O)OC(C)(C)C)cc2)[C@@H](c2ccc(O)cc2)[C@@H]1C(=O)N1C(=O)OC[C@@H]1c1ccccc1`, the composite z-score turned out to be 1.12.

In the case of `CCOC(=O)C[C@H]1[C@H](OC(=O)Cc2ccc3c(c2)OCO3)[C@@H](NC(=O)C2CCCCC2)c2cc(OCCCO)ccc2N1C(=O)c1ccc2ccccc2n1`, the composite z-score was 0.774.

As for `CN1C(=O)C2C=CC(C(O)c3c(F)cccc3Cl)N(Nc3ccccc3)C2C1=O` (stereo not given), the composite z-score is 1.54.

Consider `COCCCNC(=O)[C@]1(Cc2ccccc2CN=[N+]=[N-])N=C(c2ccc(OCCCO)cc2)O[C@@H]1c1ccccc1`, for which the composite z-score was found to be 0.465.

For the compound `[N-]=[N+]=NCc1ccccc1C[C@@]1(C(N)=O)N=C(c2ccc(OCCCO)cc2)O[C@@H]1c1ccccc1CN=[N+]=[N-]`, the composite z-score came to 0.448.

`COC(=O)[C@@]1(Cc2ccc(OC)cc2)[C@H]2c3cc(C(=O)N4CCCC4)n(CCc4cc5ccccc5[nH]4)c3C[C@H]2CN1C(=O)c1ccccc1` had a composite z-score of 1.52.

As to `COCCOC(=O)N1C(=O)[C@@]2(c3cc(C#Cc4ccc(OC)cc4)ccc31)[C@H](C(=O)NC[C@H](O)c1ccccc1)[C@H]1C(=O)O[C@H](c3ccccc3)[C@H](c3ccccc3)N1[C@@H]2c1ccc(O)cc1`, the composite z-score stood at 0.557.

Consider `C=CC[C@@]12N=C(c3ccc(OCCCO)cc3)O[C@@H]1c1ccccc1N(CCS(=O)(=O)c1ccccc1)C2=O`, for which the composite z-score was 1.22.

With `C=CCN1C(=O)[C@]2(CC=C)N=C(c3ccc(OCCCO)cc3)O[C@@H]2c2ccccc21`, the composite z-score turned out to be 1.08.

Compound `Cc1ccc(S[C@]2(C(=O)NCC(C)C)CC(=O)N(Cc3ccccc3Cl)[C@@H]2c2ccc(CO)cc2I)cc1` yielded a composite z-score of 1.22.

On to `COc1ccccc1CN1C(=O)c2ccccc2[C@](Cc2ccccc2I)(C(=O)NC(C)C)[C@@H]1c1ccc(CO)cc1`, for which the composite z-score amounted to 0.672.

For `CCOc1cc(C(O)C2C=CC3C(=O)N(C4CCCCC4)C(=O)C3N2Nc2ccc(OC)cc2)ccc1O` (stereo not given), the composite z-score was found to be 0.692.

`COCCOC(=O)N1C(=O)[C@@]2(c3cc(C#Cc4ccc(OC)cc4)ccc31)[C@H](C(=O)N1CCCCCCC1)[C@H]1C(=O)O[C@H](c3ccccc3)[C@H](c3ccccc3)N1[C@@H]2c1ccc(O)cc1` showed a composite z-score of 0.773.

In the case of `C=C(C(=O)CC[C@H](OC(=O)c1cccnc1)c1ccc(CO)o1)C(C)C`, the composite z-score came out at 1.08.

On to `COC(=O)[C@H](Cc1ccccc1)N1CC(/C=C/C2CC2)=C[C@@H]1[C@@H](O)Cc1ccccc1`, for which the composite z-score turned out to be 1.01.

Consider `COC(=O)[C@@]1(Cc2ccc(OC)cc2)[C@H]2c3cc(C(=O)N(C)C)n(Cc4nc5ccccc5[nH]4)c3C[C@H]2CN1C(=O)c1ccccc1`, for which the composite z-score is 0.432.

Turning to `CN(C)C(=O)[C@]1(CCC(=O)OC(C)(C)C)N=C(c2ccc(OCCCO)cc2)O[C@@H]1c1ccccc1`, the composite z-score amounted to 0.11.

For the compound `COCCOC(=O)N1C(=O)[C@@]2(c3cc(C#CC4(O)CCCCCC4)ccc31)[C@H](C(N)=O)[C@H]1C(=O)O[C@H](c3ccccc3)[C@H](c3ccccc3)N1[C@@H]2c1ccccc1OCCO`, the composite z-score is 1.28.

For the compound `Cc1ccc(S[C@]2(C(=O)NCC(F)(F)F)CC(=O)N(Cc3ccccc3)[C@@H]2c2ccc(CO)cc2)cc1`, the composite z-score came to 1.54.

For `COCCCNC(=O)[C@@]1(Sc2ccc(C)cc2)CC(=O)N(C2Cc3ccccc3C2)[C@@H]1c1ccc(CO)cc1I`, the composite z-score was 0.693.

In turn, `C=CC[C@]1(C(=O)N(C)C)N=C(c2ccc(OCCCO)cc2)O[C@H]1c1ccccc1N=[N+]=[N-]` yielded a composite z-score of 0.265.

In turn, `CCOC(=O)C1=CC[C@@H](c2ccccc2C(F)(F)F)N(S(=O)(=O)c2ccc(C)cc2)C1` returned a composite z-score of 1.23.

`CC(C)C(O)C1C=CC2C(=O)N(C)C(=O)C2N1N(c1ccccc1)c1ccccc1` (stereo not given) showed a composite z-score of 1.09.

Consider `CCOC(=O)C1=CC[C@@H](c2ccc([N+](=O)[O-])cc2)N(S(=O)(=O)c2ccc(C)cc2)[C@H]1c1ccccc1`, for which the composite z-score worked out at 0.992.

The compound `[N-]=[N+]=NCc1ccccc1C[C@@]1(C(=O)N2CCCCC2)N=C(c2ccc(OCCCO)cc2)O[C@@H]1c1ccccc1N=[N+]=[N-]` had a composite z-score of 0.679.

As for `C=C(/C(=C/C[C@@H](OC(=O)c1ccncc1)c1ccccc1OCCO)c1cc(C(=O)OC)ccc1OC)C(C)C`, the composite z-score was 1.04.

Compound `COCCOC(=O)N1C(=O)[C@@]2(c3cc(C#CC4(O)CCCCCC4)ccc31)[C@H](C(N)=O)[C@H]1C(=O)O[C@H](c3ccccc3)[C@H](c3ccccc3)N1[C@@H]2c1ccc(O)cc1` yielded a composite z-score of 1.16.
